# Measurements taken from PubChem BioAssay (EPA / NIEHS).
# Activity calls are given as the source filed them. Rule for the calls: active = hit-call score of the fitted dose curve at least 0.9, where 1 is the maximum; inactive = score below 0.9.
# Read-out: HGF (gene 3082)
# Assay: LTEA_HepaRG_HGF: Life Technologies and Expression Analysis (LTEA) Assay for Hepatocyte Growth Facto (HGF) using HepaRG (AID 2283505)
# Details: mRNA level, 48 h; actives raise or lower the signal
# How it was run: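 Differentiated human HepaRG cells in serum-free induction medium were exposed in duplicate for 48 h to eight concentrations (top 100 uM, half-log steps, 0.5% DMSO). HGF mRNA was quantified by qRT-PCR, normalized to ACTB, GAPDH and POLR2A.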
SMILES,outcome,AC50
O=C(O)C1(C(=O)Nc2ccc(Cl)cc2Cl)CC1,inactive,
C=CCOC(Cn1ccnc1)c1ccc(Cl)cc1Cl (stereo not given),inactive,
COCCO,inactive,
C#CCOC(=O)[C@@H](C)Oc1ccc(Oc2ncc(Cl)cc2F)cc1,inactive,
CC(=O)[C@H]1CC[C@H]2[C@@H]3CCC4=CC(=O)CC[C@]4(C)[C@H]3CC[C@]12C,,85.4 µM (active)
CCN(CC)C(=O)c1cccc(C)c1,inactive,
COc1c(Cl)ccc(Cl)c1C(=O)O,inactive,
CCCCCOC(=O)COc1cc(N2C(=O)C3=C(CCCC3)C2=O)c(F)cc1Cl,inactive,
CCC(C)OC(=O)N1CCCCC1CCO (stereo not given),inactive,
CCCCOCCOCCOCc1cc2c(cc1CCC)OCO2,inactive,
CCOC(=O)COc1cc(-n2ncc(C(F)(F)F)c(C)c2=O)c(F)cc1Cl,inactive,
CCCN(CCC)c1c([N+](=O)[O-])cc(C(F)(F)F)c(N)c1[N+](=O)[O-],inactive,
CC1(C)C(C=C(Cl)Cl)C1C(=O)OCc1cccc(Oc2ccccc2)c1 (stereo not given),inactive,

# Read-out: Insulin Like Growth Factor 1 (IGF1), IGF1 (gene 3479)
# Assay: LTEA_HepaRG_IGF1: Life Technologies and Expression Analysis (LTEA) Assay for Insulin Like Growth Factor 1 (IGF1) using HepaRG (AID 2283506)
# Details: mRNA level, 48 h; actives raise or lower the signal
# How it was run: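 Using human HepaRG liver cells, IGF1 transcript induction or suppression is measured 48 h after dosing across eight concentrations capped at 100 uM. Values derive from bidirectional concentration-response fitting with DMSO as baseline.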
SMILES,outcome,AC50
C#C[C@]1(O)CC[C@H]2[C@@H]3CCC4=CC(=O)CC[C@@H]4[C@H]3CC[C@@]21CC,inactive,
O=C(O)c1ccccc1,inactive,
COC(=O)c1ccccc1C(=O)O,inactive,
CC(C)(C)[C@@H](O)[C@@H](Cc1ccc(Cl)cc1)n1cncn1,inactive,
c1ccc2[nH]c(-c3cscn3)nc2c1,inactive,
N[C@@H](Cc1cc(I)c(Oc2ccc(O)c(I)c2)c(I)c1)C(=O)O,inactive,
CCOC(=O)c1ccc(O)cc1,inactive,
O=C(Nc1ccc([N+](=O)[O-])cc1Cl)c1cc(Cl)ccc1O,,3.59 µM (active)
COC(=O)c1ccc(I)cc1S(=O)(=O)NC(=O)Nc1nc(C)nc(OC)n1,inactive,
CCCN(CCC)C(=O)SCC,inactive,
CCCCC(CC)COC(=O)c1ccccc1C(=O)O (stereo not given),,50.8 µM (active)
C[C@]12C[C@H](O)[C@H]3[C@@H](CCC4=CC(=O)CC[C@@]43C)[C@@H]1CC[C@@H]2C(=O)CO,inactive,
S=C([S-])NCCNC(=S)[S-].[Mn+2],,5 µM (active)
O=C(O)C1(C(=O)Nc2ccc(Cl)cc2Cl)CC1,inactive,
C=CCOC(Cn1ccnc1)c1ccc(Cl)cc1Cl (stereo not given),,18.3 µM (active)
CCCOC(=O)NCCCN(C)C,inactive,
COCCO,inactive,
C#CCOC(=O)[C@@H](C)Oc1ccc(Oc2ncc(Cl)cc2F)cc1,inactive,
CC(=O)[C@H]1CC[C@H]2[C@@H]3CCC4=CC(=O)CC[C@]4(C)[C@H]3CC[C@]12C,,32.4 µM (active)
CCN(CC)C(=O)c1cccc(C)c1,,13.1 µM (active)
COc1c(Cl)ccc(Cl)c1C(=O)O,inactive,
CCCCCOC(=O)COc1cc(N2C(=O)C3=C(CCCC3)C2=O)c(F)cc1Cl,inactive,
CCC(C)OC(=O)N1CCCCC1CCO (stereo not given),inactive,
CCCCOCCOCCOCc1cc2c(cc1CCC)OCO2,,21.3 µM (active)
CCOC(=O)COc1cc(-n2ncc(C(F)(F)F)c(C)c2=O)c(F)cc1Cl,inactive,
CCCN(CCC)c1c([N+](=O)[O-])cc(C(F)(F)F)c(N)c1[N+](=O)[O-],,22.7 µM (active)
CC1(C)C(C=C(Cl)Cl)C1C(=O)OCc1cccc(Oc2ccccc2)c1 (stereo not given),inactive,
